The target in this experiment is A0A0A0MT26|P13637|P13637-2|P13637-3 (UniProt P13637). Nature of the experiment: NP40-soluble protein abundance relative to vehicle (solubility fold change) (ratio); higher = more soluble protein in presence of GTP. The protocol:
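Solubility proteome profiling in Jurkat crude lysate. Lysate was treated with Mg-GTP (0.1-10 mM) for 10 min at room temperature and 3 min at 37 °C, then solubilised with 0.8% NP40 and benzonase, followed by ultracentrifugation. Proteins were quantified by TMT10 LC-MS/MS; the value is the NP40-soluble abundance relative to the NP40-processed vehicle, from 3 independent experiments.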

SMILES strings stand for the structures. ± gives the standard deviation of the averaged measurements. The full data set covers some 5,400 targets. This sample favours those with the largest changes.

In the case of `Nc1nc2c(ncn2[C@@H]2O[C@H](COP(=O)(O)OP(=O)(O)OP(=O)(O)O)[C@@H](O)[C@H]2O)c(=O)[nH]1` [guanosine triphosphate], the NP40-soluble protein abundance (concentration: 0.1mM) turned out to be 1.01 ± 0.05; the NP40-soluble protein abundance (concentration: 0.5mM) is 1.01 ± 0.028; the NP40-soluble protein abundance (concentration: 1mM) stood at 1.02 ± 0.028; the NP40-soluble protein abundance (concentration: 2mM) stood at 0.982 ± 0.029; the NP40-soluble protein abundance (concentration: 4mM) was 1.01 ± 0.042; the NP40-soluble protein abundance (concentration: 6mM) is 1 ± 0.0083. Moreover, the NP40-soluble protein abundance by setting is: (concentration: 8mM) 1 ± 0.034; (concentration: 10mM) 0.958 ± 0.047.

For the origin of these results see the supplement of paper PMC6411743.
